This is part of a sample that, as a whole, favours compounds with a hit. Of some 83,000 tested, about 20% had one in any assay.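 The endpoint reported here, percent growth, reads 100 for growth as untreated, 0 for no net growth and -100 for all cells dead.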 Calls of active or inactive are those of the source. How the source made its calls: active means growth percent below 10; inactive means the rest.
What was measured:
Test in all cases: NCI-60 one-dose screen, 48 h (100 = growth as untreated, 0 = no growth, -100 = all killed)
Settings in all cases: 10 µM unless noted
HCT-15 colon = tested on: HCT-15 colon
HT29 colon = tested on: HT29 colon
SNB-75 CNS = tested on: SNB-75 CNS
SNB-19 CNS = tested on: SNB-19 CNS
U251 CNS = tested on: U251 CNS
PC-3 prostate = tested on: PC-3 prostate
SK-MEL-5 melanoma = tested on: SK-MEL-5 melanoma
UACC-62 melanoma = tested on: UACC-62 melanoma
LOX IMVI melanoma = tested on: LOX IMVI melanoma
SK-MEL-28 melanoma = tested on: SK-MEL-28 melanoma

Measured: growth

CC1CCN(CC(=O)Nn2c(COc3ccccc3)nc3ccccc3c2=O)CC1
inactive: HCT-15 colon 56% | HT29 colon 73.1% | SNB-75 CNS 72.6% | SNB-19 CNS 86.4% | U251 CNS 81.4% | PC-3 prostate 94.3% | SK-MEL-5 melanoma 82.9% | UACC-62 melanoma 69.3% | LOX IMVI melanoma 85.3% | SK-MEL-28 melanoma 92.8%

CN(C)c1ccc(/C=N/Nc2nc(N/N=C/c3ccc(N(C)C)cc3)nc(N3CCCCC3)n2)cc1
active: HCT-15 colon 0.121% | HT29 colon -4.67% | LOX IMVI melanoma -73.3%
inactive: SNB-75 CNS 101% | SNB-19 CNS 86% | U251 CNS 50% | PC-3 prostate 84.8% | SK-MEL-5 melanoma 86.7% | UACC-62 melanoma 101% | SK-MEL-28 melanoma 41.7%

COc1cc(C(C)=C(c2ccc(OCCN(C)C)cc2)c2ccc(OCCN(C)C)cc2)ccc1F
inactive: HCT-15 colon 101% | HT29 colon 108% | SNB-75 CNS 100% | SNB-19 CNS 98.2% | U251 CNS 106% | PC-3 prostate 110% | SK-MEL-5 melanoma 96.6% | UACC-62 melanoma 97.8% | LOX IMVI melanoma 95.3% | SK-MEL-28 melanoma 109%

CC(Nc1ncnc2ccc(-c3cnc(N)nc3)cc12)c1ccccc1 (stereo not given)
inactive: HCT-15 colon 22.4% | HT29 colon 43.1% | SNB-75 CNS 31.1% | SNB-19 CNS 40% | U251 CNS 47% | PC-3 prostate 29.7% | SK-MEL-5 melanoma 26.4% | UACC-62 melanoma 28.5% | LOX IMVI melanoma 23.8% | SK-MEL-28 melanoma 50.2%

O=C(/C=C/Nc1ccc(S(=O)(=O)Nc2ncccn2)cc1)c1ccc(N=Cc2c(O)[nH]c3ccccc23)cc1
inactive: HCT-15 colon 104% | HT29 colon 106% | SNB-75 CNS 102% | SNB-19 CNS 112% | U251 CNS 103% | PC-3 prostate 101% | SK-MEL-5 melanoma 98.1% | UACC-62 melanoma 108% | LOX IMVI melanoma 102% | SK-MEL-28 melanoma 118%

Clc1cccc(/C=N/Nc2nc(N/N=C/c3cccc(Cl)c3)nc(N3CCCCC3)n2)c1
inactive: HCT-15 colon 79.8% | HT29 colon 85.6% | SNB-75 CNS 102% | SNB-19 CNS 98.6% | U251 CNS 91.7% | PC-3 prostate 76% | SK-MEL-5 melanoma 80.6% | UACC-62 melanoma 79.2% | LOX IMVI melanoma 105% | SK-MEL-28 melanoma 96.2%

COc1ccc(N2CCN(C3=C(Cl)C(=O)c4ncccc4C3=O)CC2)cc1
inactive: HCT-15 colon 17.1% | HT29 colon 87.3% | SNB-75 CNS 85.2% | SNB-19 CNS 94.7% | U251 CNS 90.9% | PC-3 prostate 68.1% | SK-MEL-5 melanoma 95% | UACC-62 melanoma 69.3% | LOX IMVI melanoma 21% | SK-MEL-28 melanoma 78.3%

Cc1[nH]c(C(=O)Nc2ccccc2OCc2cccc(C(=O)NCCN)c2)cc1Cl
inactive: HCT-15 colon 106% | HT29 colon 69.4% | SNB-75 CNS 74.4% | SNB-19 CNS 85.8% | U251 CNS 53.3% | PC-3 prostate 96.5% | SK-MEL-5 melanoma 99.3% | UACC-62 melanoma 68.4% | LOX IMVI melanoma 35.6% | SK-MEL-28 melanoma 37.6%

C[C@]12CC[C@H]3[C@@H](CC=C4C[C@@H](O)CC[C@@]43C)[C@@H]1CC[C@@H]2[C@](C)(O)CCc1cccnc1
inactive: HCT-15 colon 70.2% | HT29 colon 69.1% | SNB-75 CNS 62% | SNB-19 CNS 71.4% | U251 CNS 74.1% | PC-3 prostate 70.1% | UACC-62 melanoma 62.6% | LOX IMVI melanoma 75.9% | SK-MEL-28 melanoma 74.4%
active: SK-MEL-5 melanoma 7.89%

CCCCCCNC(=O)Oc1ccc(/C(=C(/C)c2ccc(Cl)cc2)c2ccc(OCCN3CCCCCC3)cc2)cc1
inactive: HT29 colon 21.3% | SNB-75 CNS 99.6% | SNB-19 CNS 68.4% | U251 CNS 55.8% | PC-3 prostate 49.2% | SK-MEL-5 melanoma 73.6% | UACC-62 melanoma 63.8% | LOX IMVI melanoma 32.8% | SK-MEL-28 melanoma 84%
active: HCT-15 colon 9.59%

C[C@H]1OCC2(CCN(c3cnc(C(=O)Nc4cc(F)cc5cccnc45)cn3)CC2)[C@H]1N
inactive: HCT-15 colon 14.5% | HT29 colon 30.3% | SNB-75 CNS 62.9% | SNB-19 CNS 73.5% | U251 CNS 66.3% | PC-3 prostate 50.8% | SK-MEL-5 melanoma 93.2% | UACC-62 melanoma 31.7% | LOX IMVI melanoma 33.2% | SK-MEL-28 melanoma 61.4%

CC1=C(C)C(=O)C(Nc2ccc3c(c2)OCCO3)=C(Br)C1=O
inactive: HCT-15 colon 98.1% | HT29 colon 108% | SNB-75 CNS 83.7% | SNB-19 CNS 98.5% | U251 CNS 103% | PC-3 prostate 86% | SK-MEL-5 melanoma 89.1% | UACC-62 melanoma 92.1% | LOX IMVI melanoma 20.3% | SK-MEL-28 melanoma 107%

Cc1csc(/N=C(N)/N=C(\N)c2cccc(Br)c2)n1
inactive: HCT-15 colon 67% | HT29 colon 97.4% | SNB-75 CNS 72.8% | SNB-19 CNS 79.2% | U251 CNS 91.5% | PC-3 prostate 87.9% | SK-MEL-5 melanoma 97.6% | UACC-62 melanoma 74.5% | LOX IMVI melanoma 90.4% | SK-MEL-28 melanoma 92.1%

O=C1Nc2ccccc2/C1=C/c1ccc(OCC(=O)c2ccccc2)cc1
inactive: HCT-15 colon 96.8% | HT29 colon 117% | SNB-75 CNS 73.8% | SNB-19 CNS 94.6% | U251 CNS 100% | PC-3 prostate 82.9% | SK-MEL-5 melanoma 97.7% | UACC-62 melanoma 87.1% | LOX IMVI melanoma 94.5% | SK-MEL-28 melanoma 100%

Cc1ccc(Nc2nc(SC(C)C)nc(-c3ccccc3)c2C#N)cc1
inactive: HCT-15 colon 95.1% | HT29 colon 101% | SNB-75 CNS 91.1% | SNB-19 CNS 97.1% | U251 CNS 103% | PC-3 prostate 99.9% | SK-MEL-5 melanoma 83.5% | UACC-62 melanoma 95.5% | LOX IMVI melanoma 96.4% | SK-MEL-28 melanoma 96.8%

CN1CCN(c2ccc(Nc3nc(NCCCNS(=O)(=O)c4ccc(Cl)cc4)c4sccc4n3)cc2)CC1
active: HCT-15 colon 6.7% | HT29 colon -69.7% | U251 CNS -11.3% | SK-MEL-5 melanoma -91.1% | UACC-62 melanoma -30.5% | LOX IMVI melanoma -84.6% | SK-MEL-28 melanoma -71.9%
inactive: SNB-75 CNS 19.8% | SNB-19 CNS 39.5% | PC-3 prostate 51.5%

CC(C)=CCC[C@](C)(O)[C@H]1CC[C@]2(C)[C@@H]1CC[C@@H]1[C@@]3(C)CC[C@H](N)C(C)(C)[C@@H]3CC[C@]12C
active: LOX IMVI melanoma -82.5%
inactive: HCT-15 colon 20.3% | HT29 colon 59.6% | SNB-75 CNS 87.2% | SNB-19 CNS 81.2% | U251 CNS 48.2% | PC-3 prostate 68.3% | SK-MEL-5 melanoma 84.2% | UACC-62 melanoma 91% | SK-MEL-28 melanoma 108%

CC[C@]12C=CCN3CC[C@@]4(c5ccc(OC)cc5N(C)[C@H]4[C@@](O)(C(=O)OC)[C@@H]1OC(=O)CCN1CCc4ccccc4C1)[C@@H]32
inactive: HCT-15 colon 84.8% | HT29 colon 99% | SNB-75 CNS 66.9% | SNB-19 CNS 91.9% | U251 CNS 87.5% | PC-3 prostate 70.1% | SK-MEL-5 melanoma 98.2% | UACC-62 melanoma 99% | LOX IMVI melanoma 88.5% | SK-MEL-28 melanoma 95%

CC(Nc1c(C#N)cnc2ccc(-c3cncc(-c4n[nH]c(=O)o4)c3)cc12)c1ccccc1 (stereo not given)
active: SNB-75 CNS 7.1% | SK-MEL-5 melanoma -84.8% | UACC-62 melanoma -37% | LOX IMVI melanoma -8.49%
inactive: HCT-15 colon 10.4% | HT29 colon 20.2% | SNB-19 CNS 11.1% | U251 CNS 17.6% | PC-3 prostate 18.9% | SK-MEL-28 melanoma 11.2%

CN1CC[C@@H]2[C@@]3(C)CC[C@H](O)C(C)(C)[C@@H]3CC[C@@]2(C)[C@]2(C)CC[C@@]3(CO)CCC(C)(C)C[C@@H]3C12 (stereo not given in full)
inactive: HCT-15 colon 72.7% | HT29 colon 40.3% | SNB-75 CNS 87.7% | SNB-19 CNS 94.5% | U251 CNS 73.9% | PC-3 prostate 79.6% | SK-MEL-5 melanoma 95.6% | UACC-62 melanoma 93% | LOX IMVI melanoma 84.8% | SK-MEL-28 melanoma 88%

Cc1ccc(C(=O)CSc2nc3ccccc3c(=O)n2C)cc1
inactive: HCT-15 colon 94.5% | HT29 colon 111% | SNB-75 CNS 75.5% | SNB-19 CNS 94.9% | U251 CNS 94.6% | PC-3 prostate 88.5% | SK-MEL-5 melanoma 81.4% | UACC-62 melanoma 70.3% | LOX IMVI melanoma 93% | SK-MEL-28 melanoma 101%

CCCCc1nc2c(N)nc3ccccc3c2n1Cc1ccc(OC)cc1
inactive: HCT-15 colon 58.3% | HT29 colon 32.9% | SNB-75 CNS 66.2% | SNB-19 CNS 76% | U251 CNS 67.9% | PC-3 prostate 43.5% | SK-MEL-5 melanoma 47.3% | UACC-62 melanoma 68.2% | LOX IMVI melanoma 75% | SK-MEL-28 melanoma 90.2%

Cc1[nH]c(C(=O)Nc2ccc(C(N)=O)cc2N2CCOC(C)C2)c(Cl)c1Cl (stereo not given)
inactive: HCT-15 colon 93.7% | HT29 colon 118% | SNB-75 CNS 62.3% | SNB-19 CNS 92.7% | U251 CNS 98.6% | PC-3 prostate 96.7% | SK-MEL-5 melanoma 97.2% | UACC-62 melanoma 91.1% | LOX IMVI melanoma 94% | SK-MEL-28 melanoma 108%

C[C@@H]1OCC2(CCN(c3cnc(C(=O)Nc4cc(F)cc5cccnc45)cn3)CC2)[C@@H]1N
inactive: HCT-15 colon 20.9% | HT29 colon 32.4% | SNB-75 CNS 65.1% | SNB-19 CNS 78.1% | U251 CNS 75.3% | PC-3 prostate 55.7% | SK-MEL-5 melanoma 94.4% | UACC-62 melanoma 54% | LOX IMVI melanoma 44.5% | SK-MEL-28 melanoma 70%

— PubChem BioAssay (NCI)
